From PubChem BioAssay AID743449 (Broad Institute, 2014)
Where “and” joins values, the source holds several entries; their conditions need not be identical. Equal entries are not always repeated. About 90 (0.9%) of roughly 9,900 compounds were called active. Inconclusive results (about 2%) are left out. The sample as a whole holds a higher share of actives than the screen did. Values without a mark were called inactive.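 The calls were made as follows: active = mean normalized replicate activity at least 50 and at least half of replicates each reaching 50; inconclusive = only one of the two criteria met; inactive = neither criterion met.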

Assay: YAP1 pathway inhibitors via CTGF transcript, primary screen, DLD1 colon cancer cells, RT-qPCR, single point (AID 743449);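 also: 0% = neutral control wells and 100% = dasatinib control wells; higher means stronger suppression of CTGF expression like dasatinib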
Details: DLD1 CTGF mRNA qPCR, 24 h; at 12.5 µM; hits give high values

| SMILES | inhibition |
| --- | --- |
| CCCN1C[C@H](C)[C@H](OC)CN(C)C(=O)c2cc(NC(=O)Nc3cccc(F)c3)ccc2OC[C@@H]1C | 6.58% |
| O=C(c1cnccn1)N1C[C@@H]2N[C@H](C1)C2c1ccc(/C=C/c2ccccc2)cc1 (stereo partly drawn) | -30.1% and 19.5% |
| C/C=C/c1cccc(-c2nc(C(=O)N3CCCCC3)cc3c2[C@H](CCO)N(C(=O)NC(C)C)C3)c1 | 1.73% |
| CO[C@@H]1CC[C@H]2CCOc3ccc(C#N)cc3C(=O)N(C)C[C@@H](c3ccccc3)CC(=O)N(C)C[C@@H]1O2 | -20.2% |
| COc1ccccc1C(=O)Nc1ccc2c(c1)C(=O)N(C)C[C@H](OC)[C@H](C)CN(C(C)=O)[C@H](C)CO2 | -22.7% |
| C[C@@H]1CN([C@@H](C)CO)C(=O)c2ccccc2-c2ccccc2CO[C@H]1CN(C)S(=O)(=O)c1cn(C)cn1 | -9.13% |
| CCCC#Cc1ccc2c(c1)O[C@@H](CN(C)Cc1ccccn1)[C@@H](C)CN([C@@H](C)CO)S2(=O)=O | -16.9% |
| CN1CCN(C(=O)C[C@H]2CC[C@H]3[C@@H](COc4ccc(NC(=O)C5CCOCC5)cc4C(=O)N3C)O2)CC1 | -56% |
| CCNC(=O)c1cc2c(c(-c3cccc(-c4cncnc4)c3)n1)[C@H](CCO)N(C(C)=O)C2 | -8.43% |
| O=C(C[C@H]1CC[C@H]2[C@@H](COC[C@@H](O)CN2C(=O)c2cccnc2)O1)NCC1CC1 | 6.53% |
| CCNC(=O)c1cc2c(c(-c3cccc(-c4ccccc4F)c3)n1)[C@@H](CCO)N(C(=O)CC1CC1)C2 | 59.3% (active) |
| COc1ccc(NC(=O)N(C)C[C@@H]2Oc3c(NC(=O)CCCCCC(=O)Nc4ccccc4N)cccc3C(=O)N([C@@H](C)CO)C[C@H]2C)cc1 | 1.84% |
| C[C@H](CO)N1C[C@H](C)[C@@H](CN(C)S(=O)(=O)c2ccc([N+](=O)[O-])cc2)OCc2ccccc2-c2c(n(C)c3ccccc23)C1=O | 63.8% (active) |
| C[C@H]1CC=CC[C@H](c2cccc(Cl)c2)NC(=O)[C@@H](Cc2ccccc2)N(C)C(=O)c2ccccc2O1 (mixture of isomers) | -83.3% |
| C[C@H](CO)N1C[C@H](C)[C@@H](CN(C)C(=O)c2cc(-c3ccccc3)on2)OCc2cnnn2CCCC1=O | -12.2% |
| COCCNC(=O)c1cc2c(c(-c3cccc(C4=CCCCC4)c3)n1)[C@@H](CCO)N([S@](=O)C(C)(C)C)C2 | -10.8% |
| COc1ccc(S(=O)(=O)Nc2ccc3c(c2)C(=O)N([C@@H](C)CO)C[C@@H](C)[C@@H](CN(C)Cc2ccc(C(F)(F)F)cc2)OCCCC[C@H](C)O3)cc1 | -37.9% |
| CC(C)NC(=O)N[C@@H]1CC[C@H](CC(=O)NCCCN(C)C)O[C@@H]1CO | 50.2% (active) |
| C[C@@H]1CN([C@H](C)CO)C(=O)c2ccccc2-c2ccccc2CO[C@@H]1CN(C)Cc1ccc2c(c1)OCCN2C | 68.3% (active) |
| CCS(=O)(=O)Nc1ccc2c(c1)C(=O)N(C)[C@H]1CC[C@H](CC(=O)NCc3ccc(OC)cc3)O[C@@H]1CO2 | -27.1% |
| O=C(Nc1ccc2c(c1)[C@@H]1C[C@H](CC(=O)N3CCc4ccccc4C3)O[C@@H](CO)[C@@H]1O2)c1ccc2c(c1)OCO2 | -4.94% |

| SMILES | inhibition |
| --- | --- |
| O=C(CN1CCOCC1)N1CC[C@@H]2[C@H](CO)Nc3ccc(-c4ccccc4F)cc3[C@@H]21 | -17.8% |
| COc1ccc(CN(C)C[C@H]2Oc3ccc(NC(=O)Nc4ccc5c(c4)OCO5)cc3CC(=O)N([C@@H](C)CO)C[C@H]2C)cc1 | 57.9% (active) |
| COc1ccc2c3c(n(C)c2c1)[C@@H](CO)N(CC1CC1)CC31CN(S(=O)(=O)c2cn(C)cn2)C1 | 10% |
| COc1ccc(C#Cc2ccc3c(c2)[C@H]2[C@H](CCN2S(=O)(=O)c2ccccc2C)[C@@H](CO)N3C)cc1 | -15.4% |
| COc1cccc(C#Cc2ccc3c(c2)O[C@H](CN(C)C(=O)CN2CCOCC2)[C@H](C)CN([C@@H](C)CO)S3(=O)=O)c1 | 22.3% |
| COc1ccccc1NC(=O)N1CCCCN2[C@@H](CO)[C@@H](c3ccc(-c4cccc(C#N)c4)cc3)[C@@H]2C1 | -18.2% |
| COc1ccc(S(=O)(=O)N(C)C[C@H]2Oc3ccc(NC(=O)Nc4ccc(C(F)(F)F)cc4)cc3C(=O)N([C@@H](C)CO)C[C@@H]2C)cc1 | -95.1% |
| O=C(CC1CC1)N1CC(=O)N2[C@@H](CO)[C@H](c3ccc(C#Cc4cccc(F)c4)cc3)[C@@H]2C1 | 33% |
| CO[C@@H]1CN(C)C(=O)c2cc(NS(=O)(=O)c3ccccc3C)ccc2OC[C@@H](C)N(S(=O)(=O)c2ccccc2)C[C@H]1C | 75.2% (active) |
| NCC[C@H]1CC[C@H](NC(=O)NC2CCCCC2)[C@@H](CO)O1 | 23.6% |
| C[C@@H]1CN([C@H](C)CO)C(=O)c2cc(C#Cc3ccccc3)cnc2O[C@@H]1CN(C)C(=O)c1ccccc1 | 14.1% |
| CCCC#Cc1ccc([C@@H]2[C@H]3CN(S(=O)(=O)c4ccccc4C)CC(=O)N3[C@H]2CO)cc1 | 26.1% |
| CO[C@@H](CN(C)S(=O)(=O)c1ccc(C)cc1)[C@H](C)CN([C@@H](C)CO)S(=O)(=O)c1cccc(Cl)c1 | 78.9% (active) |
| C[C@@H]1CN([C@H](C)CO)C(=O)CCCn2nncc2CO[C@@H]1CN(C)Cc1cccc(C(F)(F)F)c1 | 61.3% (active) |
| CC(C)NC(=O)N[C@@H]1CC[C@@H](CC(=O)NCCCN(C)C)O[C@H]1CO | 1.3% |
| COc1ccccc1CN1[C@@H]2c3ccc(C4=CCCC4)c(=O)n3C[C@H]1[C@H](CO)[C@H]2C(=O)N(C)C | 2.56% |
| COc1ccccc1C(=O)Nc1ccc2c(c1)C(=O)N(C)C[C@H](OC)[C@@H](C)CN(C(C)=O)[C@@H](C)CO2 | 64.2% (active) |
| O=C(C[C@@H]1CC[C@H]2[C@@H](COC[C@H](O)CN2C(=O)Nc2ccc(Cl)cc2)O1)NCC1CCCCC1 | 4.31% |
| CCN1Cc2cc(C(=O)Nc3nccs3)nc(-c3cccc(C4=CCCC4)c3)c2[C@H]1CCO | -15.8% |
| CO[C@@H]1CC[C@@H]2CCOc3ccc(C#N)cc3C(=O)N(C)[C@H](C)C(=O)N(C)C[C@H]1O2 | -48.9% |
| COc1ccccc1C#Cc1ccc([C@@H]2[C@@H](CO)N3CCCCN(C(=O)C4CCC4)C[C@H]23)cc1 | 4.8% |

| SMILES | inhibition |
| --- | --- |
| O=C(C[C@@H]1CC[C@@H]2[C@H](COC[C@@H](O)CN2C(=O)c2cnccn2)O1)N1CCN(c2ccccc2)CC1 | -2.5% |
| CS(=O)(=O)N1CC(=O)N2[C@H](C1)[C@H](c1ccc(C#Cc3ccc(F)cc3)cc1)[C@@H]2CO | -7.23% |
| COCC(=O)N1CC(=O)N2[C@H](CO)[C@H](c3ccc(C#CC4CC4)cc3)[C@H]2C1 | 25.9% |
| CO[C@@H]1CN(C)C(=O)c2ccc(NS(=O)(=O)c3ccc(C)cc3)cc2OC[C@H](C)N(C)C[C@@H]1C | -16.4% |
| Cc1noc(C)c1S(=O)(=O)N(C)C[C@H]1OCCCC[C@@H](C)Oc2ccc(NC(=O)CCC(F)(F)F)cc2C(=O)N([C@@H](C)CO)C[C@H]1C | -10.5% |
| COCC(=O)N1CC(=O)N2[C@H](CO)[C@@H](c3ccc(C#CC4CC4)cc3)[C@H]2C1 | 62.3% (active) |
| O=S(=O)(c1ccccc1)N1CCCCN2[C@@H](CO)[C@H](c3ccc(C#CC4CCCC4)cc3)[C@@H]2C1 | 1.07% |
| O=C(CC1CC1)N1CC(=O)N2[C@H](CO)[C@@H](c3ccc(C#Cc4cccc(F)c4)cc3)[C@H]2C1 | 50.5% (active) |
| C[C@@H]1CCCCO[C@@H](CN(C)C(=O)Nc2ccccc2)[C@H](C)CN([C@@H](C)CO)C(=O)c2cc(NC(=O)Nc3ccccc3)ccc2O1 | 16.9% |
| O=C(Nc1ccccc1)[C@H]1[C@H](CO)[C@H]2Cn3c(cccc3=O)[C@@H]1N2C(=O)c1ccc(F)cc1 | 11.4% |
| C[C@@H]1CCCCO[C@@H](CN(C)CC2CCCCC2)[C@@H](C)CN([C@@H](C)CO)C(=O)c2cc(NS(C)(=O)=O)ccc2O1 | 2.58% |
| COc1ccccc1NC(=O)N1CCCCN2[C@H](C1)[C@@H](c1ccc(-c3cccc(C#N)c3)cc1)[C@@H]2CO | -9.55% |
| Cc1cccc(S(=O)(=O)N2C[C@H](O)COC[C@@H]3O[C@@H](CC(=O)Nc4ccccc4)CC[C@H]32)c1 | 8.1% |
| COc1ccc(CN(C)C[C@H]2Oc3ccc(NC(=O)Nc4ccc5c(c4)OCO5)cc3CC(=O)N([C@@H](C)CO)C[C@@H]2C)cc1 | -64.7% |
| CCCC(=O)N1CCC2(CC1)CN[C@@H](CO)c1[nH]c3cc(OC)ccc3c12 | -5.58% |
| O=C(C[C@H]1CC[C@@H](NC(=O)c2cccnc2)[C@@H](CO)O1)NCc1ccc(Cl)c(Cl)c1 | 26.4% |
| COc1cccc(-c2ccc([C@H]3[C@H](C#N)N(C(=O)Cc4ccncc4)[C@H]3CO)cc2)c1 | -33.7% |
| C[C@@H]1CN([C@H](C)CO)C(=O)c2ccccc2-c2ccccc2CO[C@@H]1CN(C)Cc1cccnc1 | -8.82% |
| CN1C(=O)c2cc(NS(=O)(=O)c3ccccc3F)ccc2OC[C@@H]2O[C@H](CC(=O)NC3Cc4ccccc4C3)CC[C@@H]21 | -9.49% |
| Cc1ccc(S(=O)(=O)Nc2ccc3c(c2)CC(=O)N([C@@H](C)CO)C[C@H](C)[C@@H](CN(C)S(=O)(=O)c2ccccc2)O3)cc1 | -31.9% |
| Cc1ccc(S(=O)(=O)N2CC[C@H]3[C@H](CO)Nc4ccc(-c5cccc(C(=O)N(C)C)c5)cc4[C@H]32)cc1 | 56.9% (active) |
